# Test results reported in PMC7819943, “Rice protein-binding microarrays: a tool to detect cis-acting elements near promoter regions in rice”.
# The full ranking holds about 39,000 sequences; the median of “fluorescence intensity (a.u.)” is about 4,300, and the highest 2% start at about 39,000. The sample holds the highest values, similar sequences and a random draw of the others, so the mix is not that of the screen.
# Target: T1, OsSMF1 (Oryza sativa, UniProt Q6ZLB0 1-436)
# T1 sequence: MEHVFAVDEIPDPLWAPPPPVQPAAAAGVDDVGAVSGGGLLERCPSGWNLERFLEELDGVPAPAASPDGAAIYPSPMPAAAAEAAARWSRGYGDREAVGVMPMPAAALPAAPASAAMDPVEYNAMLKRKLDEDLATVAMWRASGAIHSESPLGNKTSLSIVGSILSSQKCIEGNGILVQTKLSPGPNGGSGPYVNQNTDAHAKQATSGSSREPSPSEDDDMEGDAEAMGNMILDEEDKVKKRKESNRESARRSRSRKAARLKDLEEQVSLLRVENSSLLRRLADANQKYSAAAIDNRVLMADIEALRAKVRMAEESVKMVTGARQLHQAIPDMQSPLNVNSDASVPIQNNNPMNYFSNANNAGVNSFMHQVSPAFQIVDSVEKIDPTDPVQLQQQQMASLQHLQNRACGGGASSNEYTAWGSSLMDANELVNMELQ
# Assay: protein-binding microarray (RPBM); PBS, 2% BSA, 51.3 ng/ul salmon testes DNA, 50 uM zinc acetate, 200 nM TF, 25 C, 1 h; high values mean tight binding
# Conditions: protein: recombinant; tags: N-terminal polyhistidine and DsRed monomer fusion (pET32a); chain copies: 2; label: CyDye5-dUTP incorporated in the synthesized complementary strand; 3' TTTTT single-stranded linker to array surface; dsDNA, one strand shown
# In short: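 Transcription factors were made in E. coli BL21-CodonPlus as N-terminal fusions to a polyhistidine tag and DsRed, then purified on Ni–NTA. After primer extension with Cy5-dUTP and blocking with 2% BSA, a custom Agilent array was exposed for 1 h at 25 °C to 200 nM protein in PBS, 2% BSA, salmon testes DNA and 50 µM zinc acetate. Washed arrays were scanned on an Axon 4000B, and the binding signal is per-feature fluorescence intensity in arbitrary units.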
row,Sequence,binding signal
1,CAAGCCAAGTCTGAAGAAGAAGAACTAGTCATCGCTTGCCCGGAGTCACCTAGTGCAG,3820 fluorescence intensity (a.u.)
2,GCTTTGCATAGGCACTTTCAAAACTAGATATTAGTAACGCCGGAGTCACCTAGTGCAG,51000 fluorescence intensity (a.u.)
3,TGTCCATGGTTTGTTGCTGCTGCGGTGGCACCAGTGCTGCCGGAGTCACCTAGTGCAG,7940 fluorescence intensity (a.u.)
4,ACCGATGCCATCATCCACGTCATCGTCCACGTGTCACCCACGGAGTCACCTAGTGCAG,45100 fluorescence intensity (a.u.)
5,TCACGCTGACCAAACACCATCTGTTATTCTGTTTGTTTGTCGGAGTCACCTAGTGCAG,3640 fluorescence intensity (a.u.)
6,CTCCCCACTCACTGCCAGGTGGGCCCACCTTGTCGGATTACGGAGTCACCTAGTGCAG,3530 fluorescence intensity (a.u.)
7,GCTCCTCACCCGCCGTGAACCCAACCCACATCCGCTGACGCGGAGTCACCTAGTGCAG,3300 fluorescence intensity (a.u.)
8,CTCCAGCATCGCCACCGGGTCCCCGTACGGGTTCTTCGGGCGGAGTCACCTAGTGCAG,3620 fluorescence intensity (a.u.)
9,ACTGGCCGTGACGCATTTCAACCTCTTGATCTGAACTGCCCGGAGTCACCTAGTGCAG,3620 fluorescence intensity (a.u.)
10,CACAACCACAAGGTTGTCATTACCTCTATCATCGGTGTAACGGAGTCACCTAGTGCAG,3380 fluorescence intensity (a.u.)
11,ACGTACGTGTGCGTATCCGACAAGTCCCACGACGTGGCAACGGAGTCACCTAGTGCAG,4960 fluorescence intensity (a.u.)
12,ACAGGTGCACGCACACGTGCCGCATCAACCAGACAGCCACCGGAGTCACCTAGTGCAG,3360 fluorescence intensity (a.u.)
13,CGTCGAACCGGCGGCGGCCCGCGCCACCCACCCTACCCGCCGGAGTCACCTAGTGCAG,49100 fluorescence intensity (a.u.)
14,CAAATATATTATCAAAATATATTCAATGCTAAATTTAATGCGGAGTCACCTAGTGCAG,5300 fluorescence intensity (a.u.)
15,TTCAACGGCGCGTGCCGACGTGGCCGCTGCGGCGTGCGTGCGGAGTCACCTAGTGCAG,10300 fluorescence intensity (a.u.)
16,TGTTAAATTCGTCTCGCAAAATAGCCTAAGGGTTATAGAACGGAGTCACCTAGTGCAG,40500 fluorescence intensity (a.u.)
17,GCAAGCAAAGAAAGTTGTCATCATCCCAATCCTCCTCCGCCGGAGTCACCTAGTGCAG,4050 fluorescence intensity (a.u.)
18,GCGGTAGCCAAGCCTGCCACGTCAGCTCTCGCGCAACGTCCGGAGTCACCTAGTGCAG,34600 fluorescence intensity (a.u.)
19,CCCGAGAGCGAACGGCCGTCTGCCACGTCATTTTCGCCGCCGGAGTCACCTAGTGCAG,29700 fluorescence intensity (a.u.)
20,CCCAAAGCTGACGTACAGCACCGACCCGGTCGGCTGCTCGCGGAGTCACCTAGTGCAG,4200 fluorescence intensity (a.u.)
21,CGGCCCAGCAGGCGAGCGTGACGTGGACCGGTCGTTTCGCCGGAGTCACCTAGTGCAG,5650 fluorescence intensity (a.u.)
22,CTGTTTCGCTGACGTGACGCCTACGTGGCATCCCAGTCATCGGAGTCACCTAGTGCAG,40300 fluorescence intensity (a.u.)
23,CGGCTTCCCGACGGTGGCGGCGCACGTGGGCGAGGCTGAGCGGAGTCACCTAGTGCAG,3800 fluorescence intensity (a.u.)
